SMILES strings stand for the structures. Activity calls are given as the source filed them. The calls were made as follows: active = hit-call score of the fitted dose curve at least 0.9, where 1 is the maximum; inactive = score below 0.9.

Read-out in assay [1]: C-C motif chemokine 2 (Homo sapiens) (UniProt P13500)
Kind of assay: BSK_KF3CT_MCP1: BioMAP Diversity Plus: KF3CT Assay for Monocyte Chemoattractant Protein 1 (MCP1/CCL2) Biomarker Activity (AID 2283073). The note with it: primary human keratinocytes with fibroblasts; actives raise or lower the signal. A digest of the protocol:
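Biomarker MCP-1 is measured by ELISA in primary human keratinocytes co-cultured with foreskin fibroblasts, 24 h after chemical treatment; DMSO serves as the negative control and activity baseline.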

Read-out in assay [2]: Matrix Metallopeptidase 9 (MMP9), MMP9 (gene 4318)
Kind of assay: BSK_KF3CT_MMP9: BioMAP Diversity Plus: KF3CT Assay for Matrix Metallopeptidase 9 (MMP9) Biomarker Activity (AID 2283074).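 As to AC50: MMP9 protein level quantified by ELISA in the co-culture.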 The settings on record: primary human keratinocytes with fibroblasts; actives raise or lower the signal. An outline of the steps: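 Human keratinocyte and foreskin fibroblast co-culture exposed to chemicals for 24 h; MMP9 biomarker measured by ELISA, bidirectional fitting relative to DMSO; cytotoxicity tracked by SRB total protein staining in parallel cultures.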

Read-out in assay [3]: urokinase plasminogen activator (uPA), PLAU (gene 5328)
Kind of assay: BSK_KF3CT_uPA: BioMAP Diversity Plus: KF3CT Assay for urokinase plasminogen activator (uPA) Biomarker Activity (AID 2283075). The settings on record: primary human keratinocytes with fibroblasts; actives raise or lower the signal. A digest of the protocol:
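Primary human keratinocyte/foreskin fibroblast co-culture exposed to chemical; uPA measured by ELISA at 24 h. Bidirectional fit versus DMSO, with parallel SRB total-protein staining for cytotoxicity.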

Read-out in assay [4]: CD40, CD40 (gene 958)
Kind of assay: BSK_LPS_CD40: BioMAP Diversity Plus: LPS Assay for CD40 Biomarker Activity (AID 2283076). The settings on record: primary human HUVEC with PBMC; actives raise or lower the signal. A digest of the protocol:
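Using a multiplexed primary human co-culture (umbilical vein endothelium plus PBMC), CD40 was read by ELISA 24 h after dosing, with cytotoxicity tracked by sulforhodamine B staining of parallel cultures and activity fitted bidirectionally versus DMSO.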

Read-out in assay [5]: E-selectin (Homo sapiens) (UniProt P16581)
Kind of assay: BSK_LPS_Eselectin: BioMAP Diversity Plus: LPS Assay for Eselectin Biomarker Activity (AID 2283077). The note with it: primary human HUVEC with PBMC; actives raise or lower the signal. A digest of the protocol:
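Dose chemical onto LPS-driven HUVEC/PBMC co-culture; after 24 h, run ELISA for E-selectin; fit up- and down-going responses relative to DMSO control.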

Read-out in assay [6]: Interleukin-8 (IL8), CXCL8 (gene 3576)
Kind of assay: BSK_LPS_IL8: BioMAP Diversity Plus: LPS Assay for Interleukin-8 (IL8) Biomarker Activity (AID 2283078). The note with it: primary human HUVEC with PBMC; actives raise or lower the signal. An outline of the steps: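 In this LPS system, chemical-treated human umbilical vein endothelium/PBMC co-cultures were harvested at 24 h for IL-8 ELISA.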

Assay [7] is described as follows: BSK_LPS_SRB: Viability Assessment in the BioMAP Diversity Plus: LPS Assay (AID 2283079).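 Also: total protein by sulforhodamine B absorbance as a cytotoxicity measure; measured one day after compound addition; fitted in both directions against DMSO so loss or gain of signal counts.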 The note with it: primary human HUVEC with PBMC. A digest of the protocol:
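Cytotoxicity endpoint in human endothelial–PBMC co-culture: 24 h exposure, then SRB (0.1%) staining, 560 nm read.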

Read-out in assay [8]: Interleukin-1 alpha (IL1a), IL1A (gene 3552)
Kind of assay: BSK_LPS_IL1a: BioMAP Diversity Plus: LPS Assay for Interleukin-1 alpha (IL1a) Biomarker Activity (AID 2283080). The settings on record: primary human HUVEC with PBMC; actives raise or lower the signal. A digest of the protocol: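 Primary human HUVEC and PBMC co-culture stimulated with LPS is dosed and harvested at 24 h. Both increases and decreases in ELISA-measured IL-1a are scored relative to DMSO.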

Read-out in assay [9]: Monocyte Chemoattractant Protein-1 (MCP1), CCL2 (gene 6347)
Kind of assay: BSK_LPS_MCP1: BioMAP Diversity Plus: LPS Assay for Monocyte Chemoattractant Protein-1 (MCP1) Biomarker Activity (AID 2283081).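 As to AC50: secreted MCP-1 protein quantified by ELISA in culture supernatant.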 The settings on record: primary human HUVEC with PBMC; actives raise or lower the signal. An outline of the steps: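 Values derive from bidirectional fitting against DMSO of ELISA-measured MCP-1 in a human primary endothelial and mononuclear cell co-culture, 24 h after chemical addition under LPS activation.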

The nature of assay [10]: BSK_LPS_PGE2: BioMAP Diversity Plus: LPS Assay for Prostaglandin E2 (PGE2) Biomarker Activity (AID 2283082). The settings on record: primary human HUVEC with PBMC; actives raise or lower the signal. An outline of the steps: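 HUVEC plus human PBMC co-culture stimulated with LPS; secreted PGE2 quantified by ELISA 24 h after chemical dosing. Activity fitted bidirectionally against DMSO baseline; parallel SRB staining (0.1% SRB after 10% TCA fixation, 560 nm) flags overt cytotoxicity.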

Read-out in assay [11]: Macrophage colony-stimulating factor (MCSF), CSF1 (gene 1435)
Kind of assay: BSK_LPS_MCSF: BioMAP Diversity Plus: LPS Assay for Macrophage colony-stimulating factor (MCSF) Biomarker Activity (AID 2283083). The note with it: primary human HUVEC with PBMC; actives raise or lower the signal. A digest of the protocol:
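Bidirectional fit versus DMSO of ELISA-measured M-CSF in co-cultured human umbilical vein endothelial cells and PBMC, sampled 24 h after dosing.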

Read-out in assay [12]: Tissue Factor, F3 (gene 2152)
Kind of assay: BSK_LPS_TissueFactor: BioMAP Diversity Plus: LPS Assay for Tissue Factor Biomarker Activity (AID 2283084). The note with it: primary human HUVEC with PBMC; actives raise or lower the signal. An outline of the steps:
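Read-out: CD142 ELISA, 24 h. System: LPS-driven human endothelial/PBMC co-culture. Analysis: up- or down-signal fitted against DMSO.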

Read-out in assay [13]: Tumor necrosis factor (Homo sapiens) (UniProt P01375)
Kind of assay: BSK_LPS_TNFa: BioMAP Diversity Plus: LPS Assay for Tumour Necrosis Factor alpha (TNFa) Biomarker Activity (AID 2283085). The settings on record: primary human HUVEC with PBMC; actives raise or lower the signal. An outline of the steps: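 Human umbilical vein endothelial cells co-cultured with PBMC and stimulated with LPS. TNFa was measured by ELISA 24 h after chemical dosing, fitted bidirectionally relative to DMSO.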

Read-out in assay [14]: Vascular cell adhesion molecule 1 (VCAM1), VCAM1 (gene 7412)
Kind of assay: BSK_LPS_VCAM1: BioMAP Diversity Plus: LPS Assay for Vascular cell adhesion molecule 1 (VCAM1) Biomarker Activity (AID 2283086). The settings on record: primary human HUVEC with PBMC; actives raise or lower the signal. A digest of the protocol:
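Human umbilical vein endothelial cells co-cultured with PBMC and stimulated with LPS; VCAM-1 measured by ELISA 24 h after dosing. Bidirectional curve fitting against DMSO baseline; cytotoxicity tracked in parallel by SRB total-protein staining.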

Read-out in assay [15]: CD38, CD38 (gene 952)
Kind of assay: BSK_SAg_CD38: BioMAP Diversity Plus: SAg Assay for CD38 Biomarker Activity (AID 2283087). The settings on record: primary human HUVEC with PBMC; actives raise or lower the signal. An outline of the steps: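 Human HUVEC plus PBMC co-culture stimulated with superantigen; CD38 measured by ELISA 24 h after chemical dosing. Fluorescence read-out, bidirectional fit against DMSO; cytotoxicity tracked in parallel by SRB and Alamar Blue.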

Read-out in assay [16]: CD40, CD40 (gene 958)
Kind of assay: BSK_SAg_CD40: BioMAP Diversity Plus: SAg Assay for CD40 Biomarker Activity (AID 2283088). The note with it: primary human HUVEC with PBMC; actives raise or lower the signal. A digest of the protocol: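 Endpoint derived by fitting increases or decreases versus DMSO controls. CD40 is detected by fluorescence ELISA in a human vascular co-culture of endothelium and PBMC at 24 h.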

Read-out in assay [17]: CD69, CD69 (gene 969)
Kind of assay: BSK_SAg_CD69: BioMAP Diversity Plus: SAg Assay for CD69 Biomarker Activity (AID 2283089).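 As to AC50: cell surface CD69 protein quantified by ELISA with fluorescence detection.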 The settings on record: primary human HUVEC with PBMC; actives raise or lower the signal. A digest of the protocol:
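Values derive from bidirectional fitting relative to DMSO vehicle. Cells: umbilical vein endothelium plus peripheral blood mononuclear cells, treated 24 h before fluorescent ELISA for CD69.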

Read-out in assay [18]: Monocyte Chemoattractant Protein-1 (MCP1), CCL2 (gene 6347)
Kind of assay: BSK_SAg_MCP1: BioMAP Diversity Plus: SAg Assay for Monocyte Chemoattractant Protein-1 (MCP1) Biomarker Activity (AID 2283090). The note with it: primary human HUVEC with PBMC; actives raise or lower the signal. An outline of the steps:
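MCP-1 levels in the endothelial–PBMC SAg co-culture were quantified by ELISA at 24 h post-dosing; both increases and decreases versus DMSO scored. Cytotoxicity monitored by SRB total protein in parallel cultures.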

Read-out in assay [19]: E-selectin (Homo sapiens) (UniProt P16581)
Kind of assay: BSK_SAg_Eselectin: BioMAP Diversity Plus: SAg Assay for Eselectin Biomarker Activity (AID 2283091). The note with it: primary human HUVEC with PBMC; actives raise or lower the signal. An outline of the steps: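 Endpoint values derive from bidirectional fitting relative to DMSO, using ELISA-measured E-selectin in a human vascular co-culture (umbilical vein endothelium plus PBMC) sampled 24 h after dosing.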

Read-out in assay [20]: Monokine induced gamma interferon (MIG), CXCL9 (gene 4283)
Kind of assay: BSK_SAg_MIG: BioMAP Diversity Plus: SAg Assay for Monokine induced gamma interferon (MIG) Biomarker Activity (AID 2283092). The note with it: primary human HUVEC with PBMC; actives raise or lower the signal. An outline of the steps:
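Values reflect bidirectional fitting of ELISA-measured MIG against DMSO vehicle, taken 24 h after dosing of a co-culture of human umbilical vein endothelial cells and peripheral blood mononuclear cells.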

E-selectin (Homo sapiens), sequence (P16581 whole entry, looked up): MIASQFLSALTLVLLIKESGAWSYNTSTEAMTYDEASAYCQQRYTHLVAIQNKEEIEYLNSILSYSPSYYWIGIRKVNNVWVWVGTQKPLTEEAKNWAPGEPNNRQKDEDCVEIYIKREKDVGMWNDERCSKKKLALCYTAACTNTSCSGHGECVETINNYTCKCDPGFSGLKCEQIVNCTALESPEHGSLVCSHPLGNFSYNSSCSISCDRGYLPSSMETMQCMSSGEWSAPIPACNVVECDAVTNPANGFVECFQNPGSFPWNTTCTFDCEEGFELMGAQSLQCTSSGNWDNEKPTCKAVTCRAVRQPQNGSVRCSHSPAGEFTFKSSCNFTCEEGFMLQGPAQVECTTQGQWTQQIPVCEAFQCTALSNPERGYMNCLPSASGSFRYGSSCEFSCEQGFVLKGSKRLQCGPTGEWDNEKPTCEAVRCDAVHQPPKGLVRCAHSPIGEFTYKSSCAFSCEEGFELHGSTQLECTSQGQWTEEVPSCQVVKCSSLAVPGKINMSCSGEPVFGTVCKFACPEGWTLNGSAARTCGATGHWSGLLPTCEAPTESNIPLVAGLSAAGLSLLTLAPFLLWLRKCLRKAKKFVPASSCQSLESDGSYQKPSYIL
Tumor necrosis factor (Homo sapiens), sequence (P01375 whole entry, looked up): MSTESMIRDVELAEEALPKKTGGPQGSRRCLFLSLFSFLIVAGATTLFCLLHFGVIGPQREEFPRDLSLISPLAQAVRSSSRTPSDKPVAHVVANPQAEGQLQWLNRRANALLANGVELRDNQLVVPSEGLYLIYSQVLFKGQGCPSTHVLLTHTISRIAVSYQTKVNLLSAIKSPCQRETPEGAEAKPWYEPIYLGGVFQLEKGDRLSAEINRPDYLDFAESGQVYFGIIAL

Take `Cc1ccc2oc(CN(Cc3ccccc3)C(=O)Nc3c(F)cc(F)cc3F)c(-c3ccc(Cl)cc3)c2c1`: the outcome in [1], in assay [2], in assay [3], in [4], in [5] and in [6] was inactive. Moreover, the outcome in assay [7], in assay [8], in [9], in assay [10], in assay [11] and in [12] was inactive. Also, the outcome in assay [13], in assay [14], in assay [15], in assay [16], in assay [17] and in assay [18] was inactive. Further, in assay [19], the result was inactive.
One may read the AC50 as the concentration giving half of the maximal activity seen. For the compound `CCCCOC(=O)c1ccc(O)cc1`, the outcome in [2], in assay [3], in [4], in assay [5], in assay [6] and in [7] was inactive. Besides, the result in [8], in assay [9], in [11], in [12], in assay [13] and in assay [14] was inactive. Also, the outcome in assay [15], in assay [16], in assay [17], in assay [18] and in assay [19] was inactive. Further, the concentration at half-maximal activity (AC50) in [10] is 20 µM (active).
With `CC(C)(O)c1ccc(CNC(=O)c2cccnc2Oc2ccc3nonc3c2)cc1`, the result in [1], in [2], in [3], in assay [4], in [5] and in assay [6] was inactive. The result in assay [7], in assay [8], in [9], in assay [10], in assay [11] and in assay [12] was inactive. The outcome in [14], in assay [15], in assay [16], in assay [17], in assay [18] and in assay [20] was inactive. The AC50 in [13] is 1.49 µM (active); in assay [19] it was 1.4 µM (active).
Regarding `CC/C(=C(/CC)c1ccc(O)cc1)c1ccc(O)cc1`, the AC50 in assay [1] is 11.2 µM (active); in assay [2], 12.3 µM (active); in [3] it was 29.3 µM (active); in assay [4], 20 µM (active); in assay [5], 30.3 µM (active); in assay [6] it was 37 µM (active). Also, the AC50 in assay [7] is 25.4 µM (active); in assay [8] it was 29.7 µM (active); in assay [9], 33.9 µM (active); in assay [10] it was 20 µM (active); in [11] it was 15.2 µM (active); in [12] it was 29.9 µM (active). Moreover, the AC50 is 32.3 µM (active) in assay [13]; 26.8 µM (active) in assay [14]; 19 µM (active) in assay [15]; 17.8 µM (active) in assay [16]; 25.1 µM (active) in assay [17]; 21.6 µM (active) in [18]. For the same compound, the AC50 in assay [19] is 8.84 µM (active).
Take `c1ccc2n[nH]nc2c1`: the result in assay [1], in [2], in assay [3], in assay [4], in assay [5] and in assay [6] was inactive. The result in [7], in assay [8], in assay [9], in assay [10], in [11] and in assay [12] was inactive. The result in [13], in assay [14], in assay [15], in assay [16], in assay [17] and in [18] was inactive. The outcome in assay [19] was inactive.
Consider `CC(C)(C)c1cc(/C=C2\SC(N)=NC2=O)cc(C(C)(C)C)c1O`, for which the AC50 in [1] was 6.59 µM (active); in assay [2] it was 9.79 µM (active); in assay [3], 12.5 µM (active); in assay [4] it was 13 µM (active); in assay [5], 27.2 µM (active); in assay [6], 20 µM (active). Besides, the AC50 is 26.4 µM (active) in assay [7]; 11.5 µM (active) in assay [8]; 26.9 µM (active) in assay [9]; 0.186 µM (active) in assay [10]; 16 µM (active) in [11]; 25.1 µM (active) in [12]. In addition, the AC50 in assay [13] was 11.7 µM (active); in assay [14], 15.6 µM (active); in assay [15], 12.2 µM (active); in assay [16], 17.4 µM (active); in assay [17] it was 20 µM (active); in [18] it was 12.7 µM (active). In addition, the AC50 was 7.42 µM (active) in assay [19] and 27.6 µM (active) in assay [20].

Values taken from PubChem BioAssay (EPA / NIEHS).
